This passage reports activity change, negative = inhibition results from PubChem BioAssay AID504652 (National Center for Advancing Translational Sciences (NCATS), 2011).

Out of some 360,000 compounds screened, about 11,000 (3.1%) were called active. No stated cut-off is given here; in the data, active means activity change below about -30%; inactive means the rest. Only a selection was taken, and actives are over-represented in it overall.
On the % scale 0 is the no-effect control and ±100 the full control effect.

For the assay, the target named is D(1A) dopamine receptor (Homo sapiens) (UniProt P21728). The experiment in a line: Antagonist of Human D 1 Dopamine Receptor: qHTS. The settings on record: HEK293 TREx D1 cells, calcium flux, dopamine EC80; at 10 µM; stronger effect = lower value. Summed up: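 Inducible Hek293 Trex D1 cells (tetracycline, overnight, 30 C). Calcium dye 30–90 min RT. Antagonist mode: EC80 dopamine added after 180 s compound read.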
D(1A) dopamine receptor (Homo sapiens), sequence (P21728 whole entry, looked up): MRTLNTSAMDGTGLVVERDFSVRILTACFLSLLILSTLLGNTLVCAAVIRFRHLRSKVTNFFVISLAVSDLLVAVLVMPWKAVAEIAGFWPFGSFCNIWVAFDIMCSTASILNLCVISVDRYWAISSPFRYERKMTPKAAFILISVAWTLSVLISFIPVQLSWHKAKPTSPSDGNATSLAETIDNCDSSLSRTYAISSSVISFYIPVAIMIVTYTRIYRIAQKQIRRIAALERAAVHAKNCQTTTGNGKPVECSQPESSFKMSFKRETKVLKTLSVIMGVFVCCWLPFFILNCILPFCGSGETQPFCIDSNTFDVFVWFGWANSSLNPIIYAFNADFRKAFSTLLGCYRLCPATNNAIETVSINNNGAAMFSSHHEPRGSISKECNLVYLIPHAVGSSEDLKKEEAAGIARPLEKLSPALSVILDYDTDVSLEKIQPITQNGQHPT
Regarding `Cc1c(C(=O)CN2CCOCC2)[nH]c2ccccc12`, the activity change, negative = inhibition was -9.55% (inactive).
Regarding `Cc1ccc(-c2cnc(C3CC3)o2)cc1S(=O)(=O)Nc1cccc(C)c1C`, the activity change, negative = inhibition was 9.76% (inactive).
As for `COc1cccc(-c2cccc(NC(=O)C3CCN(C4CCC4)CC3)c2)c1`, the figure is 30.7% (inactive); as for `O=C1c2cccc3c([N+](=O)[O-])ccc(c23)C(=O)N1CC1CCCO1` (stereo not given), -30.6% (active); as for `Cc1ccc(NC(=O)CSc2nc3ccccc3c3nc(CCn4cncc4C)nn23)cc1F`, -2.83% (inactive).
The figure for `Cc1ccc(C(=O)N/C(=C/c2cccs2)C(=O)NCC2CCCO2)cc1` (stereo not given) is -5.41% (inactive); for `Cc1cc(OC(C)C(=O)Nc2sc3c(c2C(N)=O)CCCC3)ccc1Cl` (stereo not given) it is 3.29% (inactive).
Consider `Cc1ccc2nc(COc3ccc(NC(=O)COc4ccccc4F)cc3)cc(=O)n2c1`, for which the activity change, negative = inhibition is 0.203% (inactive).
As to `COc1cccc(NC(=O)N2CCN(C(=O)c3nsc4ccccc34)CC2)c1`, the activity change, negative = inhibition was -44.8% (active).
As for `O=C(CCC(=O)N1CC2CCCN2c2ccccc21)NCc1ccccc1Cl` (stereo not given), the figure is -15.4% (inactive).
As for `Fc1ccccc1Cn1cnc(NC(=S)NCCc2ccccc2)n1`, the figure is 0.584% (inactive); as for `O=C(CCl)Nc1cccc(CP(=O)(c2ccccc2)c2ccccc2)c1`, 11.8% (inactive); as for `CCOc1ccc(N(CC)C(=O)C2CCN(S(=O)(=O)c3cccc4nonc34)CC2)cc1`, -22% (inactive).
The figure for `N=C(N)SCc1cccc2ccccc12` is -51.9% (active); for `O=C(CSc1nccc(=O)[nH]1)Nc1ccc(N2CCOCC2)c(Cl)c1` it is -3.03% (inactive).
In the case of `O=C(Nc1nncs1)c1cccc(S(=O)(=O)N2CCCCC2)c1`, the activity change, negative = inhibition is 5.14% (inactive).
Take `CCCCCOc1ccc(CSC2=NCCN2)cc1[N+](=O)[O-]`: the activity change, negative = inhibition was -42.1% (active).
As for `Cc1ccc(-c2noc(CSc3nnc(-c4ccc(Cl)cc4)n3C)n2)cc1`, the figure is 0.344% (inactive); as for `COc1cccc(C2C(C(=O)Nc3ccc(C)cc3C)=C(C)Nc3c(C(=O)Nc4ccccc4)cnn32)c1` (stereo not given), 0.0774% (inactive).
As for `COc1ccc(NC(=O)CSc2nnc(-c3cccs3)n2Cc2ccco2)cc1OC`, the figure is 8.42% (inactive); as for `Fc1ccc(CN2CCc3nc(Nc4ccccc4)ncc3C2)cc1F`, 5.84% (inactive).
Regarding `O=C(COC(=O)Cc1ccccc1F)NCCc1ccccc1`, the activity change, negative = inhibition is -27% (inactive).
As to `CCC(=O)N1CCc2cc(CNS(=O)(=O)c3ccc(Br)s3)ccc21`, the activity change, negative = inhibition was -7.89% (inactive).
As for `CCOc1ccc(S(=O)(=O)N(CC(=O)NCCSCc2ccc(C)cc2)c2ccccc2)cc1`, the figure is -1.46% (inactive); as for `CC(=O)Nc1cccc(NC(=O)CSc2cn(CC(=O)N3CCCC3)c3ccccc23)c1`, 12.2% (inactive).
The figure for `Cc1cc2c(cc3c(SCc4nc(-c5ccccc5)oc4C)nnc(C)n32)o1` is -21.6% (inactive).
As to `Cc1ccc(NC2=C(c3ccc(C(F)(F)F)cc3)C(=O)c3ccccc32)cc1F`, the activity change, negative = inhibition is -32.9% (active).
As for `Cc1cccc(N2CCN(S(=O)(=O)c3ccc4[nH]c5c(c4c3)CCCCC5)CC2)c1C`, the figure is 0.754% (inactive); as for `CN(c1cccc(NC(=O)c2ccc(CN3CCc4ccccc4C3)cc2)c1)S(C)(=O)=O`, -37.7% (active).
The figure for `COc1ccccc1CNC(=O)CCn1c(=O)c2ccccc2n(CC(=O)Nc2cccc(Cl)c2)c1=O` is -3.25% (inactive).
As for `O=C(Cn1c(=O)nc(-c2ccccc2)c2cc(Cl)ccc21)NCc1ccc(Cl)cc1`, the figure is 7.3% (inactive); as for `O=C(NCCc1ccccc1)c1ccc2c(c1)N(Cc1ccccc1)C(=O)c1ccccc1S2(=O)=O`, -40.3% (active).
On to `CCOc1ccccc1CNS(=O)(=O)c1cc(-c2cc(C)no2)ccc1C`, for which the activity change, negative = inhibition is 50.5% (inactive).
As for `O=C(NC1CCN(Cc2ccccc2)CC1)c1ccc(Cn2c(=O)c3ccccc3n(Cc3cccc(F)c3)c2=O)cc1`, the figure is 2.59% (inactive); as for `CCN(CCCNC(=O)c1cc2c(=O)n(CC)c3ccccc3c2s1)Cc1ccccc1`, 11.6% (inactive).
The figure for `CN1CCN(C(CNC(=O)c2ccccc2F)c2ccc3c(c2)OCO3)CC1` (stereo not given) is 8.69% (inactive); for `Cc1ccc(Cl)cc1N(C)C(=O)Cn1nc(Cc2cccnc2)c2ccccc2c1=O` it is 10.4% (inactive).
As for `CCOc1ccc(NC(=O)C(=O)NCCc2csc3nc(-c4ccccc4F)nn23)cc1`, the figure is -3.3% (inactive).
For `COC(=O)c1ccccc1NC(=O)c1cnn(-c2ccc(F)cc2)c1-n1cccc1`, the activity change, negative = inhibition was 15% (inactive).
In the case of `Clc1ccc(-c2cc(COc3ccccc3)no2)cc1Cl`, the activity change, negative = inhibition is 1.76% (inactive).
As for `CCN(CC)C(=O)CC(c1ccc2c(c1)OCO2)c1c(OC)cc(OC)c2c(-c3ccccc3)cc(=O)oc12` (stereo not given), the figure is -44.6% (active).
As for `CC1Cc2cc(S(=O)(=O)CCC(=O)Nc3ccc(F)c(Cl)c3)ccc2N1C(=O)C1CC1` (stereo not given), the figure is -8.79% (inactive).
The figure for `CC(=O)c1sc(NC(=O)CCN2C(=O)C3CC=CCC3C2=O)nc1-c1ccccc1` (stereo not given) is 2.17% (inactive); for `CC(C)Cn1c(=O)c2ccccc2n2c(CCC(=O)N3CCN(c4cccc(Cl)c4)CC3)nnc12` it is -9.12% (inactive); for `Cc1ccc(C)c(N2C(=O)N(Cc3c(F)cccc3Cl)c3ccccc3S2(=O)=O)c1` it is -19.3% (inactive).
With `CCOC(=O)COc1nc(C)cc(C(F)(F)F)c1C#N`, the activity change, negative = inhibition is -9.55% (inactive).
The figure for `COc1ccc(N2CCN(C(=O)c3ccc(N4CCCCS4(=O)=O)cc3)CC2)cc1` is -28.7% (inactive).
As for `CCOc1cc(/C=C(\C#N)C(=O)Nc2ccccc2C)ccc1OCc1cc(=O)n2nc(CC)sc2n1`, the figure is 4.8% (inactive).
As for `Cc1cccc(C(=O)Nc2ccc(S(=O)(=O)N3CCCCC3c3cccnc3)cc2)c1` (stereo not given), the figure is -26.5% (inactive); as for `S=C(NCCc1ccccc1)NCc1ccccc1Cl`, -29.8% (inactive).
As to `COc1ccc(N2CCN(C(=O)c3c(C)oc4nc(C)nc(N5CCCC5)c34)CC2)cc1`, the activity change, negative = inhibition is -1.85% (inactive).
As for `O=C(Nc1nnc(C2CC2)s1)C1=NN(C2CCS(=O)(=O)C2)C(=O)CC1` (stereo not given), the figure is -30.2% (active); as for `COc1ccc(-n2nnnc2SCC(=O)c2ccc(OC)c(OC)c2)cc1`, 16.4% (inactive); as for `CC(C)c1ccc(C2CC(=O)N3CN(C4CCCCC4)CSC3=C2C#N)cc1` (stereo not given), -4.95% (inactive).
As for `CC(=O)c1c(C)n(S(=O)(=O)c2ccc(Cl)cc2)c2ccc(NS(=O)(=O)c3ccc(Cl)cc3)cc12`, the figure is 0.214% (inactive).
The figure for `CCOc1ccccc1NC(=O)CN1CCN(S(=O)(=O)c2ccc(Br)cc2)CC1` is 6.89% (inactive); for `CCOc1ccc(S(=O)(=O)N2CCCCCC2)c2ccccc12` it is 1.18% (inactive).
As to `CCN(Cc1ccccc1)S(=O)(=O)c1ccc2c(c1)CCCN2C(C)=O`, the activity change, negative = inhibition is -20% (inactive).
The figure for `Cc1cc(F)ccc1NC(=S)NCCc1ccccc1` is -15.6% (inactive); for `COc1ccccc1NC(=O)CCN1CCN(c2ccc(Cl)cc2)CC1` it is -41% (active); for `Cc1ccc(N(CC(=O)NCc2ccc(Cl)cc2)S(=O)(=O)N(C)C)cc1` it is 27% (inactive).
The figure for `O=C(CN1C(=O)COc2ccc(S(=O)(=O)N3CCOCC3)cc21)N1CCN(c2cccc(Cl)c2)CC1` is -5.01% (inactive); for `Cc1ccc2nc(NC(=O)C3CCN(S(=O)(=O)c4ccc5c(c4)oc(=O)n5C)CC3)sc2c1` it is -9.2% (inactive); for `COc1ccc(S(=O)(=O)N2CCCCC2)cc1Br` it is -47.9% (active).
The figure for `COc1ccc(Cn2c(C(=O)O)c(CNCc3cccc(OC)c3)c3ccc(C)cc32)cc1` is 8.54% (inactive); for `COc1cc(C(=O)N2CCN(C/C=C/c3ccccc3)CC2)cc(OC)c1C` it is 6.67% (inactive).
For `Cc1ccc2c(=O)c(C(=O)c3ccc(Cl)cc3)cn(CC(=O)NC3CCCCC3)c2n1`, the activity change, negative = inhibition is -2.17% (inactive).
As for `Cc1cccc(-n2nc3c(c2NC(=O)c2cc4ccccc4o2)CS(=O)(=O)C3)c1`, the figure is -49.1% (active); as for `NC(=O)NCCCC(=O)O`, -51% (active); as for `COc1cccc(NS(=O)(=O)c2ccc(-c3coc(C)n3)cc2)c1`, -22% (inactive).
`Cc1ccc(S(=O)(=O)n2nc(-c3ccc(Cl)cc3)nc2NCc2ccccc2)cc1`: the activity change, negative = inhibition was -3.44% (inactive).
The figure for `COc1ccc(NC(=O)CSc2nnc(C3CC3)n2C)cc1S(=O)(=O)N1CCCCC1` is 5.62% (inactive); for `COc1ccc(SCc2cc(=O)c3ccc(C)c(C)c3[nH]2)cc1` it is 7.95% (inactive).
As for `CCc1ccc(C(=O)N2CCN(S(=O)(=O)c3sc(C(=O)O)c(C)c3C(=O)O)CC2)cc1`, the activity change, negative = inhibition is -68.6% (active).
As for `COc1ccc(-c2cnc(SCCNC(=O)c3ccc4c(c3)OCO4)[nH]2)cc1`, the figure is 1.65% (inactive).
Regarding `CC1CC1C(=O)OCC(=O)c1c(N)n(C)c(=O)n(C)c1=O` (stereo not given), the activity change, negative = inhibition was 5.53% (inactive).
As for `Cc1cc(C)cc(-n2c(SCC(=O)NCC3CCCO3)nc3c([nH]c4ccccc43)c2=O)c1` (stereo not given), the figure is -4.35% (inactive); as for `COC(=O)c1sc2ncccc2c1-n1c(C)ccc1C`, 1.1% (inactive); as for `O=C(CSc1ccc([N+](=O)[O-])cn1)Nc1ccc(N2CCOCC2)cc1`, 0.609% (inactive).
For the molecule `CCc1nnc(SCc2nc(-c3cccc(C)c3)oc2C)c2cc3sc(C)cc3n12`, the activity change, negative = inhibition is 8.82% (inactive).
For the molecule `CCNS(=O)(=O)c1cc(-c2nnc(Nc3cccc(C(F)(F)F)c3)c3ccccc23)ccc1C`, the activity change, negative = inhibition is -6.09% (inactive).
As for `CC(C)Sc1oc(-c2cccs2)nc1S(=O)(=O)c1ccc(Cl)cc1`, the activity change, negative = inhibition is 14.3% (inactive).
As for `CCCCN(C)CCCNC(=O)CN1N=C(c2ccc(OC)cc2)CCC1=O`, the figure is 3.24% (inactive); as for `CCC(=O)N1CCc2cc(S(=O)(=O)NC(C(=O)NCCc3ccc(C)cc3)C(C)C)ccc21` (stereo not given), 14.4% (inactive); as for `COc1ccc(C(CC(=O)N2CCN(c3ccccc3)CC2)c2c(O)cc(OC)cc2OC)cc1` (stereo not given), 29.6% (inactive).
As for `COc1ccc(C2C(C#N)=C(/N=C/N3CCOCC3)OC3=C2C(=O)CC(C)(C)C3)cc1OC` (stereo not given), the figure is 4.71% (inactive); as for `CN1CCN(C(=O)C2C3C=CC(C3)C2C(=O)O)CC1` (stereo not given), -15.3% (inactive).
As for `CN(C)CCCn1c(=O)n(Cc2ccccc2)c(=O)c2c3c(sc21)CCCCC3`, the figure is 3.11% (inactive); as for `Cc1ccc2[nH]c(=O)c(CN(CCCN(C)C)C(=O)Nc3cccc(Cl)c3)cc2c1`, -39.7% (active).
With `CNc1ccc(NC(C)=O)cc1[N+](=O)[O-]`, the activity change, negative = inhibition is -1.26% (inactive).
